The campaign covered roughly 340,000 compounds. About 12,000 (3.5%) were called active. A call without a number means that no potency is given here. Inconclusive results (about 18%) are left out. Many of the other results were omitted from the sample, so actives are more common in it than they were. Unmarked numbers belong to inactive results. Calls follow the shape of the dose curve; as a rule, active = well fitted inhibition curve with a large enough effect; inconclusive = small, poorly fitted or top-dose-only effect, or another doubt; inactive = no such curve, though single readings can be large or run the other way.
test: qHTS Assay for Inhibitors of Hepatitis C Virus (HCV); details: Huh7.5.1 HCVcc-Cre infection, luciferase reporter, 44 h; series mostly up to 41.8 µM
Summary of the method: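 Whole-lifecycle infectious HCVcc-Cre system; cells 1,000/well, compound then virus (~0.5 moi) added 4 h after plating, 44 h culture. Luciferase read 15 sec following 15 min substrate incubation, room temp.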
Potency is read from the fitted curve at half-maximal effect.

Compound	Potency	activity change, negative = inhibition
COc1cc(NC(=O)COC(=O)c2cc(S(=O)(=O)N3CCOCC3)ccc2F)cc(OC)c1	inactive	
Cc1cc([N+](=O)[O-])ccc1NS(=O)(=O)c1ccccc1	inactive	
CCCCOC(=O)Cn1c(=N)n(CCN(CC)CC)c2ccccc21	inactive	
O=C(NCCC1=CCCCC1)c1ccc(-n2cncn2)cc1	inactive	
Cc1n[nH]c(=O)c2c(NC(=O)CSc3ccccc3F)oc(C)c12	inactive	
c1ccc(Nc2nc(N3CCOCC3)c3ccccc3n2)cc1	11.2 µM (active)	
Cc1ccc(-c2nc(CS(=O)CC(=O)NC3CCCC3)c(C)o2)cc1 (configuration not stated)	inactive	
COCCNC(=S)N/N=C/c1c(C)[nH]c2ccccc12	10 µM (active)	
O=C(C[C@@H]1C/C=C\CCC(=O)OC[C@@H]2CCCN2C1=O)NCCO	inactive	
O=C(COC(=O)c1ccc([N+](=O)[O-])o1)NC12CC3CC(CC(C3)C1)C2	inactive	
Oc1ccc(Br)cc1/C=N/Nc1ccccn1	3.55 µM (active)	
N#Cc1c(/N=C/N2CCCC2)oc(-c2ccccc2)c1-c1ccccc1	14.1 µM (active)	
CCOC(=O)N(Cc1ccccc1)C1CC1	inactive	
CCN(C[C@H]1N[C@@](Cc2ccccc2)(C(=O)OC)[C@H]2C(=O)N(Cc3ccccc3)C(=O)[C@@H]12)C(=O)c1ccc(C)cc1	inactive	
Cc1oc2c(c1C(=O)N1CCOCC1)C(=O)c1ccccc1C2=O	5.62 µM (active)	
CCOc1ccc2ccccc2c1/C=N/NC(=O)c1c(C)cc(C)[nH]c1=O	inactive	
COc1cc(/C=C/C(=O)OCC(=O)N2CCOCC2)ccc1OCC#N	inactive	
C/C(=N\NC(=O)Cc1ccc(Cl)cc1)c1ccccn1	7.08 µM (active)	
Cc1cc(OCc2cc(C(=O)NCc3cc(C(C)C)no3)no2)cc(C)c1Cl	inactive	
CC(C)N(C(=O)CSc1nnc(NC2CC2)s1)c1ccccc1	inactive	
O=C(Nc1ccc(NC(=O)c2ccccc2F)cc1)c1ccccc1F	inactive	
COc1ccc(C(CNC(=O)c2cc(S(=O)(=O)Nc3cccc(C)c3)ccc2C)N2CCCC2)cc1 (configuration not stated)	inactive	
COC(=O)CC(CC(=O)OC)n1cccc1	inactive	
Cc1cccc(NC(=O)c2ccc(COc3ccccc3[N+](=O)[O-])o2)n1	25.1 µM (active)	
COc1ccc2ccccc2c1/C=N/NC(=O)c1cc(C)[nH]n1	inactive	
Cn1cccc1C(=O)Nc1nccs1	inactive	

Compound	Potency	activity change, negative = inhibition
COc1ccc(Cl)cc1NC(=O)COc1ccc2c(c1)OCO2	inactive	
CCN(CC(=O)Nc1cc(Cl)ccc1C)C(=O)CN1C(=O)NC2(CCCC2)C1=O	inactive	
COc1cccc(-n2c(SCC(=O)NC3CCS(=O)(=O)C3)nc3ccccc3c2=O)c1 (configuration not stated)	inactive	
Cc1csc(=O)n1CC(=O)Nc1ccc(S(C)(=O)=O)cc1	inactive	
CCCCNC(=O)C(C)N(CCN(C)C)C(=O)CCCN1C(=O)NC(c2ccc(Cl)cc2)C(C(=O)OCc2ccccc2)=C1C (configuration not stated)	11.2 µM (active)	
COc1ccccc1N(CC(=O)Nc1ccc(C)cc1Cl)S(=O)(=O)c1cccs1	inactive	
Cn1cc(C2OC(=O)c3ccccc32)c2ccccc21 (configuration not stated)	inactive	
O=C(CNC(=O)c1ccccc1Br)NNC(=O)c1cccs1	inactive	
COc1cccc(-c2nc3cc(C)ccc3o2)c1	inactive	
CCCN(C(=O)c1nc2nccc(C)n2n1)c1c(N)n(Cc2ccccc2)c(=O)[nH]c1=O	inactive	
Cc1cccc(NC(=O)c2cccnc2Cl)n1	inactive	
CCCOc1ccc(-c2nc(N)n[nH]2)cc1	inactive	
CCOC(=O)CSc1nnc(-c2cccc(Br)c2)o1	inactive	
CN1CCC(N(C)C(=O)c2ccc(Cl)c(S(=O)(=O)Nc3ccc(Cl)cc3)c2)CC1	inactive	
COc1ccc(CCC(=O)Nc2ccc(Cl)c(S(=O)(=O)N3CCOCC3)c2)cc1OC	11.2 µM (active)	
CCOc1ccc(NC(=O)COC(=O)C2CCC(=O)N2)c([N+](=O)[O-])c1 (configuration not stated)	inactive	
COc1ccccc1C(=O)Nc1ccc(OCC(=O)N2CCCCC2)cc1	inactive	
COc1ccc(-c2nnc(-c3ccc4ccccc4c3)o2)cc1	inactive	
CCC1Nc2ncnc(N3CCN(c4ccccc4)CC3)c2N(Cc2ccc(Cl)cc2)C1=O (configuration not stated)	inactive	
COc1cccc(COC(=O)C2CCN(S(=O)(=O)c3cccs3)CC2)c1OC	inactive	
Cc1ccc(Nc2nc(N)nc(CN3CCN(Cc4ccccc4)CC3)n2)cc1Cl	inactive	
COc1ccccc1NC1=NC2(CCCC2)N=C(N)N1	inactive	
Cc1occc1C(=O)Nc1cccc(S(=O)(=O)N2CCOCC2)c1	inactive	
CCc1ccccc1NC(=O)CN(C)C(=O)c1cc(C2CC2)nn1-c1ccccc1	inactive	
C[C@H](O)[C@@H]1C(=O)N2CCc3ccc(N4CCOCC4)cc3[C@@H]2C[C@@H]1N(C)C(=O)C(C)(C)C		-22.9% [at 8.37 µM]
O=C(COC(=O)CCOc1ccccc1)Nc1cc(S(=O)(=O)N2CCCCC2)ccc1Cl	inactive	

Source: PubChem BioAssay AID651820 (National Center for Advancing Translational Sciences (NCATS), 2012)
